This is a sample that favours compounds with a hit; in the whole collection about 19% have one here.
HT1080 IDH1KD tx: toxicity to HT-1080 IDH1 knockdown cells (counter line). HT-1080 IDH1 knockdown viability, ATP luminescence, 48 h. AID 686971. Potency, µM (doses to about 46.1 µM), most hits filed as cytotoxic. 360,000 compounds, 2% hits
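Knockdown cells (IDH1KD HT-1080) received compounds 2 h after plating at 750 cells/well and were kept 48 h at 37 °C in 5% FBS RPMI. A CellTiter-Glo luminescence read gave % activity for curve fitting.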
TDP1 cell noCPT: qHTS for Inhibitors of human tyrosyl-DNA phosphodiesterase 1 (TDP1): qHTS in cells in absence of CPT | AID 686978, 2013 | Potency, µM (doses to about 46.2 µM), hits mostly inhibitors | DT40 Tdp1-/- hTDP1 cells, no CPT, ATP luminescence, 48 h | 420,000 compounds, 15% hits; further: nearly all actives have a fitted effect of over 55% in size
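Chicken DT40 Tdp1-/- cells complemented with human TDP1, screened without camptothecin (DMSO vehicle only), 400 cells/well. Compounds pin-transferred, cells incubated at 37 °C for at least 48 hr. Growth read as ATP-dependent luminescence (CellTiter-Glo, 30 min at RT).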
HT1080NT lethal: kills 2HG-producing HT-1080-NT fibrosarcoma cells. 360,000 compounds, 1.6% hits. Potency, µM (doses to about 46.1 µM), hits mostly cytotoxic. AID 686970. HT-1080-NT fibrosarcoma viability, CellTiter-Glo ATP luminescence, 48 h;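 further: NT is the 2HG producing partner of a matched IDH1 knockdown line; nearly all actives have a fitted effect of over 55% in size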
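Read-out is CellTiter-Glo luminescence after 10 minutes at room temperature, following 48 hours' compound treatment of HT-1080-NT cells (750 cells/well, RPMI, 5% FBS, 37 degrees C).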
DT40 TDP1 CPT: growth inhibition of DT40 Tdp1-/-;hTDP1 cells with camptothecin (screen for TDP1 inhibitors) | Potency, µM (titrated, usually from 46.2 µM), hits mostly inhibitors | chicken DT40 Tdp1-/-;hTDP1 cells + 20 nM CPT, ATP luminescence, 48 h | AID 686979 | 420,000 compounds, 12% hits; further: nearly all actives have a fitted effect of over 55% in size
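Chicken DT40 Tdp1-/- cells complemented with human TDP1, 400 cells/well, exposed to compounds plus 20 nM camptothecin for at least 48 h at 37 C; viability read as ATP content by CellTiter-Glo luminescence.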
IL1B secr inh: inflammasome signaling inhibition, IL-1 beta readout; activity change, % at 57.5 µM; THP-1 LPS/ATP IL-1B secretion, AlphaLISA, 16 h; stronger effect = lower value; 360,000 compounds, 4.7% hits; in the data active means activity change below about -50%; inconclusive means mostly about -30% to -49%
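Secreted IL-1B measured by AlphaLISA bead assay after 16 h compound exposure of THP-1 cells; compounds (final up to 57.5 uM) added 1 h before LPS (250 ng/mL) and ATP (1.25 mM) stimulation; lower signal means less secretion.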
Each line names hits and unclear results; the compound was inactive in the other large screens; ! = not active in a repeat. Unless noted, the call rests on the fitted dose curve; in most records, active means well fitted curve in the direction sought with a large enough effect; inconclusive means small, poorly fitted or top-dose-only effect, or another doubt; inactive means no such curve, though single readings can be large; an effect the other way counts as inactive or inconclusive.

Cc1cnc(NC(=O)c2cc(S(=O)(=O)N(C)C)ccc2N2CCCC2)s1	TDP1 cell noCPT inconclusive, DT40 TDP1 CPT inconclusive, IL1B secr inh -63.7
O=C(NCc1cccc(Cl)c1)c1ccc(CS(=O)Cc2ccc(Cl)cc2)o1 (centres undefined)	DT40 TDP1 CPT inconclusive, IL1B secr inh -74
C=CC[C@H](CC(=O)N[C@H](CO)Cc1ccccc1)C(=O)N[C@H](COC(=O)[C@H](CC=C)CC(=O)OC(C)(C)C)Cc1c[nH]c2ccccc12	TDP1 cell noCPT inconclusive, DT40 TDP1 CPT inconclusive
Cc1cc(SCC(=O)NC2(C#N)CCCCC2)nc2c(C)cccc12	none
COc1ccc2nc(NC(=O)C3CCCN(S(=O)(=O)c4cccc5nsnc45)C3)sc2c1 (centres undefined)	TDP1 cell noCPT 16µM, DT40 TDP1 CPT inconclusive, IL1B secr inh inconclusive
COc1cccc(Nc2nc(C(N)Cc3ccccc3)cs2)n1 (centres undefined)	HT1080 IDH1KD tx 12µM, TDP1 cell noCPT 16µM, HT1080NT lethal 29µM, DT40 TDP1 CPT 13µM, IL1B secr inh inconclusive
COc1cc2c(=O)n(Cc3ccccc3)c(=O)n(CC(=O)NCCc3ccccc3)c2cc1OC	TDP1 cell noCPT 15µM, DT40 TDP1 CPT 7.3µM
Cc1ccc(S(=O)(=O)NCc2ccccc2)cc1C(=O)NC(C)c1ccc(S(N)(=O)=O)cc1 (centres undefined)	none
CCSc1ccc([C@@H]2[C@@H]3C(=O)N(CC)C(=O)[C@@H]3[C@]3(C(=O)OC)CCCN23)cc1	TDP1 cell noCPT 23.1µM, DT40 TDP1 CPT inconclusive
COc1ccccc1Nc1nn2c(=O)c3ccc(C(=O)N4CCCCC4)cc3nc2s1	TDP1 cell noCPT 16.4µM, DT40 TDP1 CPT 13µM
COc1ccc(C(=O)NCCn2cc(SCC(=O)Nc3cccc(C)c3)c3ccccc32)cc1	TDP1 cell noCPT inconclusive, DT40 TDP1 CPT 16.4µM (no result: HT1080 IDH1KD tx, HT1080NT lethal, IL1B secr inh)
CCCCN(CC)CCCNC(=O)Nc1sc2nc3n(c(=O)c2c1C)CCC(C)CC3 (centres undefined)	TDP1 cell noCPT 21µM, DT40 TDP1 CPT inconclusive (no result: HT1080 IDH1KD tx, HT1080NT lethal, IL1B secr inh)
Cc1cc(C)c2nc(NC(=O)[C@@H](NC(=O)c3cccc(S(=O)(=O)N4CCOCC4)c3)C(C)C)sc2c1	TDP1 cell noCPT inconclusive, DT40 TDP1 CPT 16µM
COc1ccc(S(=O)(=O)N2CCOCC2)cc1NC(=O)/C=C/c1ccc(F)cc1	none
COc1ccc(/C=N\NC(=O)c2ccccc2Cl)cc1COc1c(F)c(F)c(F)c(F)c1F	HT1080 IDH1KD tx inconclusive
CC(=O)Nc1ccc(CN(C)c2c(C)nc3ccc(C(=O)NCCCN4CCCC4=O)cn23)cc1	none
Cc1sc2nc(SCC(=O)C(C)(C)C)n(Cc3ccco3)c(=O)c2c1C	HT1080 IDH1KD tx 6.31µM, TDP1 cell noCPT 13µM, HT1080NT lethal 7.08µM, DT40 TDP1 CPT 13µM
Cc1cccc(NC(=O)Nc2nnc([C@@H]3C[C@H](O)[C@@H](CO)O3)s2)c1	DT40 TDP1 CPT inconclusive
CC(=O)O[C@]1(C(C)=O)CC[C@H]2[C@@H]3C=C(Cl)C4=CC(=O)CC[C@]4(C)[C@H]3CC[C@@]21C	TDP1 cell noCPT 21.1µM, DT40 TDP1 CPT inconclusive
Cc1ccc(S(=O)(=O)N2CCOCC2)cc1NC(=O)COC(=O)C1(C)CC1(Cl)Cl (centres undefined)	TDP1 cell noCPT inconclusive, DT40 TDP1 CPT inconclusive
Cc1ccc(S(=O)(=O)NCc2ccccc2)cc1C(=O)N1CCCC(C(F)(F)F)C1 (centres undefined)	TDP1 cell noCPT 18µM, HT1080NT lethal inconclusive, DT40 TDP1 CPT inconclusive
CC1(C)CCC2(C(=O)O)CC[C@]3(C)C(=CCC4[C@]5(C)CCC(O)C(C)(C)C5C(O)C[C@]43C)C2C1 (some centres undefined)	none (no result: HT1080 IDH1KD tx, HT1080NT lethal, IL1B secr inh)
COc1ccc(C(O)c2nc(/C=C/c3ccc(C(F)(F)F)cc3)cs2)cc1 (centres undefined)	TDP1 cell noCPT inconclusive, DT40 TDP1 CPT inconclusive
COc1ccc(C(=O)Nc2ccc(S(=O)(=O)N3CCCC3)cc2)cc1[N+](=O)[O-]	none
COc1ccc2c(=O)c3c(=O)n(CCc4ccccc4)c(C(C)C)nc3oc2c1	TDP1 cell noCPT 15µM, DT40 TDP1 CPT 26µM
Cn1c(/C(C#N)=C/c2ccc(-c3ccc(S(N)(=O)=O)cc3)o2)nc2ccccc21	TDP1 cell noCPT 15µM, DT40 TDP1 CPT 13µM
Cc1ccc(N2CCOCC2)c2c1C(=O)c1ccccc1C2=O	HT1080 IDH1KD tx inconclusive, TDP1 cell noCPT 16µM, DT40 TDP1 CPT inconclusive, IL1B secr inh inconclusive
CCCc1nc(S(=O)(=O)Cc2ccc(Cl)cc2Cl)n[nH]1	none
COc1ccc(C(=O)Nc2nc3cc4c(cc3s2)OCO4)c(OC)c1	DT40 TDP1 CPT inconclusive
CC(C)N(C(=O)[C@H]1C[C@H](CC(=O)NCCCN(C)C)C(=O)N2CCc3c([nH]c4ccc(Cl)cc34)[C@]12C)C(C)C	HT1080 IDH1KD tx inconclusive, TDP1 cell noCPT 15µM, DT40 TDP1 CPT inconclusive
CCN(c1ccc(OC)cc1)S(=O)(=O)c1nnc(NC(=O)c2ccccc2Cl)s1	TDP1 cell noCPT 16µM!, DT40 TDP1 CPT inconclusive
O=C(Nc1ccsc1C(=O)O)c1ccc(Cl)cc1	TDP1 cell noCPT inconclusive
CCCCCc1ccc(-c2cn(CCCOCc3ccccc3)nn2)cc1	TDP1 cell noCPT 22µM, DT40 TDP1 CPT inconclusive
O=C(CCCN1C(=O)S/C(=C\c2ccccc2)C1=O)NNC(=O)c1ccccc1O	TDP1 cell noCPT 9.2µM, HT1080NT lethal inconclusive, DT40 TDP1 CPT 11.6µM
O=C(Nc1ccc(F)cc1F)C1CCCN1S(=O)(=O)c1cccc2nsnc12 (centres undefined)	TDP1 cell noCPT inconclusive
CC1=C(C(=O)Nc2cccnc2)C(c2ccccc2)n2nc(-c3ccc(O)cc3)nc2N1 (centres undefined)	none (no result: HT1080 IDH1KD tx, HT1080NT lethal, IL1B secr inh)
Cn1c2c(c3ccccc31)CCN(CCCCN1CCN(c3ccccc3)CC1)C2=O	HT1080 IDH1KD tx inconclusive, TDP1 cell noCPT inconclusive, DT40 TDP1 CPT inconclusive, IL1B secr inh -61.5
Cc1occc1-c1nnc(SCC(=O)Nc2ccccc2)n1Cc1ccccc1	TDP1 cell noCPT inconclusive
CCc1nnc(N/N=C/c2c(C)[nH]c3ccccc23)n1N	none
COc1ccc(CC(=O)Nc2ccc(OC)nc2)cc1	none
Cc1ccc(S(=O)(=O)NCCc2cn3ccsc3n2)c(C)c1	none (no result: HT1080 IDH1KD tx, HT1080NT lethal, IL1B secr inh)
CCCSc1ccc([C@@H]2[C@H]3C(=O)N(CC)C(=O)[C@H]3[C@]3(C(=O)OC)CCCN23)cc1OC	TDP1 cell noCPT inconclusive, DT40 TDP1 CPT inconclusive

Screens (PubChem BioAssay)
